TGFb SMAD3 inh: qHTS for Inhibitors of TGF-b; HepG2 CAGA-GFP TGF-b/SMAD3 reporter, GFP fluorescence, 18 h; TGF-beta stimulated, 500 pg/mL final; Potency, µM (doses to about 46.1 µM), for the others: at the highest dose activity, negative = inhibition, hits mostly inhibitors; 1.2% of 410,000 active; note: % is set by controls: 0 for no effect and ±100 for the full control effect; nearly all actives have a fitted effect of over 65% in size
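Inhibition was scored as loss of TGF-beta-induced (500 pg/mL final, 18 hours, 37 degrees C) GFP in HEPG2 cells carrying a CAGA-GFP reporter, in DMEM with 1% FBS. Well GFP was summed per cell; Activity was normalised to unstimulated and stimulated DMSO wells, then concentration-response fitting.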
HepG2 tox-1: qHTS for Inhibitors of TGF-b: Cytotox Counterscreen | HepG2 CAGA-GFP viability, ATP luminescence, 18 h | Potency, µM (titrated, usually from 46.1 µM), for inactives: at the top dose activity change, negative = cytotoxicity, actives largely listed as cytotoxic | 0.76% of 410,000 active | AID 588856, 2011
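HepG2 CAGA-GFP cells (1000/well, DMEM with 1% FBS) received compound, then TGF-beta at 500 pg/mL final, and were incubated 18 hours at 37 degrees C. Viability was read by CellTiter-Glo luminescence. Media-only wells were set as complete cell-killing and DMSO as no toxicity.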
A549 tox: Nrf2 qHTS screen for inhibitors: counterscreen for cytotoxicity; A549 ARE-Fluc cells, CellTiter-Fluor viability, 18-24 h; Potency, µM (top dose mostly 46 µM), without a hit: at the highest dose activity change, negative = cytotoxicity, usual class: inhibitors; 0.16% of 390,000 active; note: % is set by controls: 0 for no effect and ±100 for the full control effect
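A549 ARE_Fluc cells in 5% FBS OPTI-MEM were exposed to compounds in concentration-response for 18-24 h at 37 deg C. Viability was read by CellTiter-Fluor fluorescence (Ex 405/Em 525) after 30 min, before the luciferase read.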
S2 tox: Viability Counterscreen for Primary qHTS for Inhibitors of ATXN expression. Potency, µM (doses to about 56.7 µM), actives largely listed as cytotoxic. 0.49% of 400,000 active. S2 cells (HEK-293 line with an ATXN2-luciferase reporter) viability, CellTiter-Fluor protease fluorescence, 24 h. AID 651635, 2014; note: nearly all actives have a fitted effect of over 40% in size
ATXN2 expr inh: Primary qHTS for Inhibitors of ATXN expression; 0.72% of 360,000 active; Potency, µM (doses to about 57 µM), inactives show at the highest dose activity change, negative = inhibition, most hits filed as inhibitors; HEK-293 ATXN2-luciferase reporter, luminescence, 24 h; note: % is set by controls: 0 for no effect and ±100 for the full control effect; nearly all actives have a fitted effect of over 55% in size
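qHTS (up to 57 uM final) was run with 24 h compound exposure of reporter cells at 37 °C. Each well was multiplexed: SteadyGlo luminescence measured ATXN2-luciferase expression after a fluorogenic Gly-Phe-AFC viability readout (25 uM final).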
Nrf2 block: Nrf2 qHTS screen for inhibitors; A549 ARE-Fluc reporter, luciferase luminescence, 18-24 h; Potency, µM (series often up to 46 µM), without a hit: top-dose activity change, negative = inhibition, usual class: inhibitors; 2.1% of 360,000 active; AID 504444, 2011; note: % is set by controls: 0 for no effect and ±100 for the full control effect; nearly all actives have a fitted effect of over 60% in size
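A549 ARE_Fluc cells (5000/well, 5% FBS OPTI-MEM) pre-incubated 2 h, then treated with compounds 18-24 h at 37C/5% CO2 in concentration-response. CellTiter-Fluor viability read first; BugLite luciferase luminescence after 15 min at room temperature gives Nrf2 activity.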
TGFb confirm: qHTS for Inhibitors of TGF-b: Confirmation of Cherry Picks. Potency, µM (titrated, usually from 46.1 µM), without a hit: at the top dose activity, negative = inhibition, most hits filed as inhibitors. shares compounds with TGFb SMAD3 inh. 63% of 1,600 active. AID 720534, 2013. HepG2 CAGA-GFP TGF-b reporter, GFP fluorescence, 18 h; cells stimulated with TGF-beta, 500 pg/mL; note: % is set by controls: 0 for no effect and ±100 for the full control effect; nearly all actives have a fitted effect of over 65% in size
HepG2 tox-2: qHTS for Inhibitors of TGF-b: Cytotox Counterscreen for Cherry Picks. shares compounds with TGFb SMAD3 inh. HepG2 CAGA-GFP viability, ATP luminescence, 18 h; cells stimulated with TGF-beta, 500 pg/mL. Potency, µM (titrated, usually from 46.1 µM), without a hit: top-dose activity, negative = cytotoxicity, most hits filed as inhibitors. 27% of 1,600 active. AID 720535, 2013; note: % is set by controls: 0 for no effect and ±100 for the full control effect; nearly all actives have a fitted effect of over 70% in size
CCL64 TGFb inh: qHTS for Inhibitors of TGF-b: CCL64 Cells Orthogonal Assay for Cherry Picks; CCL64 CAGA-GFP reporter, TGF-b stimulated, GFP fluorescence, 18 h; Potency, µM (series often up to 46.1 µM), for inactives: at the top dose activity, negative = inhibition, hits mostly inhibitors; AID 720536, 2013; 41% of 1,600 active; shares compounds with TGFb SMAD3 inh; note: nearly all actives have a fitted effect of over 65% in size
TGFb COP inh: qHTS for Inhibitors of TGF-b: Hit Validation in HepG2 Cells using COP promoter. shares compounds with TGFb SMAD3 inh. HepG2 COP-GFP TGF-b reporter, GFP fluorescence, 18 h; cells stimulated by added recombinant TGF-beta. Potency, µM (top dose mostly 46.1 µM), inactives show at the top dose activity, negative = inhibition, actives largely listed as inhibitors. 3% of 1,600 active. AID 720537, 2013; note: nearly all actives have a fitted effect of over 70% in size
Numbers without * were called inactive; i = inactive; ? = inconclusive; nt = not tested or not shown. Shown are actives, neighbours in structure and some others; about 3.8% of the full set was active somewhere. Calls come from the whole dose curve; as a rule, active = well fitted curve in the direction sought with a large enough effect; inconclusive = small, poorly fitted or top-dose-only effect, or another doubt; inactive = no such curve, though single readings can be large; an effect the other way counts as inactive or inconclusive. Potency is the fitted concentration of half-maximal effect.

SMILES | TGFb SMAD3 inh | HepG2 tox-1 | A549 tox | S2 tox | ATXN2 expr inh | Nrf2 block | TGFb confirm | HepG2 tox-2 | CCL64 TGFb inh | TGFb COP inh
CCOc1ccccc1CNC(=O)Cn1nc(C)c2nn(-c3ccc(Cl)cc3)c(C)c2c1=O | -20% | -4% | 9% | nt | nt | nt | nt | nt | nt | nt
O=C(CNC(c1ccccc1)c1ccccc1)Nc1ccccc1-c1ccccc1 | -28% | 9% | -7% | i | ? | ? | nt | nt | nt | nt
COc1cc2c(cc1OC)C(c1ccc(F)cc1)N(c1ccc(F)cc1)C(=O)C2 (centres undefined) | -2% | -40% | 15% | i | -2% | 4% | nt | nt | nt | nt
Cc1ccc(OCC(=O)Nc2ccc([N+](=O)[O-])cc2)cc1 | 0% | 31% | -6% | i | 0% | -16% | nt | nt | nt | nt
O=C(Nc1cccc(Cl)c1)Nc1cc(S(=O)(=O)N2CCCCC2)ccc1Cl | 10µM* | 2% | ? | ? | ? | ? | 4.1µM* | ? | 4.6µM* | 73%
COCc1nnc(NC(=O)c2ccc(S(=O)(=O)N(C)Cc3ccccc3)cc2)o1 | -26% | -26% | ? | i | ? | ? | nt | nt | nt | nt
CC(=O)Oc1ccc2c(c1)OC(c1ccccc1)CC21CC(C)(C)NC(=S)N1 (centres undefined) | 3% | 1% | 1% | i | -8% | -23% | nt | nt | nt | nt
Cc1cc(Cl)ccc1N=c1ssnc1Cl | 7.9µM* | -23% | -11% | i | -21% | ? | 23µM* | ? | ? | 4%
O=C1N[C@@H](Cc2ccccc2)COC(=O)[C@@H](Cc2ccc(F)cc2)CC/C=C/C[C@@H]1CC(=O)N(CCO)Cc1ccccc1 | 22µM* | 5% | ? | ? | ? | ? | 16µM* | -27% | 23µM* | 28%
O=C(Nc1cccc(-c2csc(Nc3ccc(Cl)cc3)n2)c1)c1cc([N+](=O)[O-])cc(C(F)(F)F)c1 | 20µM* | -22% | ? | nt | -15% | ? | 8.2µM* | ? | 5.8µM* | 45%
COC(=O)N/N=C/c1cn(CCOc2ccccc2)c2ccccc12 | ? | -6% | 8% | ? | 17% | 8% | 7.3µM* | 3.3µM* | -5% | 19%
CCCn1nc2cc(C(=O)NCCc3cccs3)ccc2c1OCC | ? | -12% | -6% | i | 49% | 14% | -26% | -5% | -22% | -11%
O=C(Oc1c(CN2CCOCC2)cc(Cl)c2cccnc12)c1cccs1 | 7.1µM* | -62% | -8% | ? | ? | ? | ? | ? | 16µM* | 14%
COc1cc2c(cc1OC)n(CC(=O)c1cc(C)ccc1C)c(=O)n1nc(CCn3nc(C)cc3C)nc21 | -2% | 1% | 2% | nt | nt | nt | nt | nt | nt | nt
COc1cccc2c1C(CCCC(=O)O)CCC2 (centres undefined) | -8% | -12% | 3% | i | -10% | -20% | nt | nt | nt | nt
COc1ccc(NC(=O)/C=C/c2cc(Br)ccc2OC)cc1 | 10% | -9% | 3% | i | -16% | 9% | nt | nt | nt | nt
O=S1(=O)[C@H]2CC3O[C@]2(C[C@@H]3c2ccc(F)cc2)CN1Cc1ccc(Cl)cc1 | 7.1µM* | 1% | -3% | i | -15% | -12% | ? | -9% | -11% | -4%
Cc1cc(NC(=O)Cc2ccccc2[N+](=O)[O-])no1 | 3% | 7% | -2% | i | nt | 5% | nt | nt | nt | nt
Nc1ncnc2nc(SCC(=O)Nc3ccccc3F)[nH]c12 | 7.9µM* | -1% | 1% | i | 12% | ? | 10µM* | -13% | 16µM* | 1%
Cc1cccc(COCC(Cc2ccccc2)N2CCN(C(=O)c3cc(Cl)cc(Cl)c3)CCC2=O)c1 (centres undefined) | 13µM* | -26% | -11% | ? | ? | ? | 8.2µM* | ? | 13µM* | 36%
OCCO | 5% | 5% | -3% | i | 8% | 2% | nt | nt | nt | nt
CCCCNC(=O)c1cccc2c(=O)c(C)c(-c3ccccc3)oc12 | -5% | 11% | -1% | i | -18% | -19% | nt | nt | nt | nt
CC(=O)Nc1ccc(NC(=O)c2cc(-c3cc(C)cc(C)c3O)n[nH]2)cc1 | -17% | -6% | -8% | i | nt | -41% | nt | nt | nt | nt
O=C(N/N=C/c1cn(Cc2ccccc2)c2ccccc12)c1ccncc1 | ? | 0% | -8% | nt | -22% | ? | 1.2µM* | 2.3µM* | 4% | -22%
CCCSc1nnc2c(n1)OC(c1sccc1C)Nc1ccccc1-2 (centres undefined) | -8% | 0% | 14% | nt | nt | ? | nt | nt | nt | nt
SMILES | TGFb SMAD3 inh | HepG2 tox-1 | A549 tox | S2 tox | ATXN2 expr inh | Nrf2 block | TGFb confirm | HepG2 tox-2 | CCL64 TGFb inh | TGFb COP inh
COc1ccc(S(=O)(=O)N2CCOCC2)cc1NC(=O)CSc1nnc(N)s1 | ? | 5% | 3% | i | 5% | -8% | -12% | 3% | 3% | 5%
COc1ccc2c(c1)-c1nc(-n3ncc(C(=O)NCC4CCCN(C)C4)c3C3CC3)ncc1CC2 (centres undefined) | nt | nt | nt | i | nt | nt | nt | nt | nt | nt
CCOC(=O)N/N=C/c1cn(CCCOc2ccc(C)cc2)c2ccccc12 | -27% | -22% | 8% | nt | 13% | 10% | nt | nt | nt | nt
CCCc1cc2c(cc1NC(=O)c1ccccc1F)OCO2 | 28% | 32% | 0% | i | 0% | ? | nt | nt | nt | nt
Cc1ccc(-n2nc3c(N4CCC(C(=O)NCc5ccc(C)o5)CC4)nnc(C)c3c2C)cc1 | ? | -27% | ? | i | ? | -3% | nt | nt | nt | nt
CCOC(=O)Cn1c(=O)c2c(nc(N3CCOCC3)n2Cc2ccccc2)n(C)c1=O | -11% | -1% | 6% | nt | nt | 9% | nt | nt | nt | nt

Compound activity: PubChem, National Center for Advancing Translational Sciences (NCATS)
